“And” between values parts separate entries of the source, which are not always exact repeats. Equal values may be shown once. Inconclusive results are not listed. The source holds several records for some structures; these can differ, active in one and inactive in another. The source made the active and inactive calls. How the source made its calls, unless noted: active means hit-call score of the fitted dose curve at least 0.9, where 1 is the maximum; inconclusive means response in the unintended direction; inactive means score below 0.9.
Columns and labels:
[1] = read-out: Transforming Growth Factor (TGFB1), TGFB1 (gene 7040); assay: LTEA_HepaRG_TGFB1: Life Technologies and Expression Analysis (LTEA) Assay for Transforming Growth Factor (TGFB1) Transporter using HepaRG (AID 2283533; active means hit-call score of the fitted dose curve at least 0.9, where 1 is the maximum; inactive means score below 0.9); settings: mRNA level, 48 h; actives raise or lower the signal
Summary of the method: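 Differentiated human HepaRG cells in serum-free induction medium were exposed in duplicate for 48 h to eight concentrations (top 100 uM, half-log steps, 0.5% DMSO). TGFB1 mRNA was quantified by qRT-PCR, normalized to ACTB, GAPDH, POLR2A, and fitted bidirectionally against DMSO.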

TIMP1, TIMP1 (gene 7076) = assay: LTEA_HepaRG_TIMP1: Life Technologies and Expression Analysis (LTEA) Assay for TIMP1 using HepaRG (AID 2283534; active means hit-call score of the fitted dose curve at least 0.9, where 1 is the maximum; inactive means score below 0.9); settings: mRNA level, 48 h; actives raise or lower the signal
Summary of the method: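 Differentiated human HepaRG cells in serum-free induction medium were exposed 48 h to chemicals (8 half-log concentrations, top 100 uM, 0.5% DMSO). TIMP1 mRNA was quantified by TaqMan qRT-PCR, normalized to ACTB/GAPDH/POLR2A; bidirectional fit versus DMSO.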

[2] = read-out: Tumor necrosis factor receptor 1 (TNFRSF1A), TNFRSF1A (gene 7132); assay: LTEA_HepaRG_TNFRSF1A: Life Technologies and Expression Analysis (LTEA) Assay for Tumor necrosis factor receptor 1 (TNFRSF1A) using HepaRG (AID 2283535; active means hit-call score of the fitted dose curve at least 0.9, where 1 is the maximum; inactive means score below 0.9); settings: mRNA level, 48 h; actives raise or lower the signal
Summary of the method: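 Differentiated human HepaRG cells were exposed in duplicate for 48 h in serum-free induction medium to eight concentrations (top 100 uM, half-log steps, 0.5% DMSO). TNFRSF1A mRNA was quantified by qRT-PCR, normalized to ACTB, GAPDH and POLR2A, then fitted bidirectionally against DMSO.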

[3] = read-out: Thyroid Hormone Responsive (THRSP), THRSP (gene 7069); assay: LTEA_HepaRG_THRSP: Life Technologies and Expression Analysis (LTEA) Assay for Thyroid Hormone Responsive (THRSP) using HepaRG (AID 2283536; active means hit-call score of the fitted dose curve at least 0.9, where 1 is the maximum; inactive means score below 0.9); settings: mRNA level, 48 h; actives raise or lower the signal
Summary of the method: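 Cell model: human HepaRG, approx. 100,000 cells/well, 0.5% DMSO vehicle. Exposure lasts 48 h; phenobarbital 1 mM serves as induction positive control. Gene expression is measured by qRT-PCR against three endogenous control genes.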

[4] = read-out: Cellular tumor antigen p53 (Homo sapiens) (UniProt P04637); assay: LTEA_HepaRG_TP53: Life Technologies and Expression Analysis (LTEA) Assay for Tumor Protein P53 (TP53) using HepaRG (AID 2283537; active means hit-call score of the fitted dose curve at least 0.9, where 1 is the maximum; inactive means score below 0.9); settings: mRNA level, 48 h; actives raise or lower the signal
Summary of the method: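 HepaRG, 48 h exposure, top 100 uM, half-log 8-point, 0.5% DMSO vehicle, duplicates. Read: TP53 mRNA by TaqMan qRT-PCR, normalised to ACTB/GAPDH/POLR2A; bidirectional fit vs DMSO.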

[5] = read-out: UDP glucuronosyltransferase (UGT1A1), UGT1A1 (gene 54658); assay: LTEA_HepaRG_UGT1A1: Life Technologies and Expression Analysis (LTEA) Assay for UDP glucuronosyltransferase (UGT1A1) using HepaRG (AID 2283538; active means hit-call score of the fitted dose curve at least 0.9, where 1 is the maximum; inactive means score below 0.9); settings: mRNA level, 48 h; actives raise or lower the signal
Summary of the method: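 mRNA induction or loss of UGT1A1, by TaqMan qRT-PCR, in duplicate HepaRG wells after 48 h exposure to half-log dilutions topping at 100 uM; DMSO (0.5%) served as baseline.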

[6] = read-out: UDP glucuronosyltransferase (UGT1A6), UGT1A6 (gene 54578); assay: LTEA_HepaRG_UGT1A6: Life Technologies and Expression Analysis (LTEA) Assay for UDP glucuronosyltransferase (UGT1A6) using HepaRG (AID 2283539; active means hit-call score of the fitted dose curve at least 0.9, where 1 is the maximum; inactive means score below 0.9); settings: mRNA level, 48 h; actives raise or lower the signal
Summary of the method: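 Human HepaRG cells were dosed for 48 h in serum-free induction medium with 0.5% DMSO vehicle, eight-point half-log series from 100 uM, in duplicate. UGT1A6 mRNA was measured by qRT-PCR, normalized to ACTB, GAPDH, POLR2A, and fitted bidirectionally against DMSO.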

[7] = read-out: X-box binding protein 1 (XBP1), XBP1 (gene 7494); assay: LTEA_HepaRG_XBP1: Life Technologies and Expression Analysis (LTEA) Assay for X-box binding protein 1 (XBP1) using HepaRG (AID 2283540; active means hit-call score of the fitted dose curve at least 0.9, where 1 is the maximum; inactive means score below 0.9); settings: mRNA level, 48 h; actives raise or lower the signal
Summary of the method: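 Differentiated human HepaRG cells in serum-free induction medium were exposed in duplicate for 48 h to eight half-log concentrations up to 100 uM in 0.5% DMSO. XBP1 mRNA was quantified by qRT-PCR, normalised to ACTB, GAPDH and POLR2A, with bidirectional fitting against DMSO.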

[8] = LTEA_HepaRG_LDH_cytotoxicity: Cytotoxicity Assessment in the Life Technologies and Expression Analysis (LTEA) Assay (AID 2283563);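 on AC50: LDH activity released into spent culture medium as a marker of cell death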
Summary of the method: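 Differentiated human HepaRG cells, plated 48 h beforehand, were switched to serum-free induction medium and exposed for 48 h to eight half-log concentrations (top 100 uM) in 0.5% DMSO. LDH was measured in spent medium; activity was fitted relative to DMSO vehicle.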

[9] = TOX21_p53_BLA_p2_viability: Viability Assessment in the Tox21 HCT-116 p53 Agonism Beta-lactamase Assay, Phase 2 (AID 2283591);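 further: compound exposure lasted 16 h at 37 °C; actives lower the ATP signal meaning cytotoxicity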
Summary of the method: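 HCT-116 p53-bla cells (4000/well) rested 5 h at 37C, then received compounds in DMSO (217-fold dilution) for 16 h at 37C, 5% CO2. After the CCF4 read, CellTiter-Glo was added; ATP luminescence was read after 30 min at room temperature.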

[10] = biological target: Cellular tumor antigen p53 (Homo sapiens) (UniProt P04637); assay: TOX21_p53_BLA_p2_ratio: Tox21 HCT-116 p53 Agonism Beta-lactamase Assay, Ratio, Phase 2 (AID 2283592)
Cellular tumor antigen p53 (Homo sapiens), sequence (P04637 whole entry, looked up): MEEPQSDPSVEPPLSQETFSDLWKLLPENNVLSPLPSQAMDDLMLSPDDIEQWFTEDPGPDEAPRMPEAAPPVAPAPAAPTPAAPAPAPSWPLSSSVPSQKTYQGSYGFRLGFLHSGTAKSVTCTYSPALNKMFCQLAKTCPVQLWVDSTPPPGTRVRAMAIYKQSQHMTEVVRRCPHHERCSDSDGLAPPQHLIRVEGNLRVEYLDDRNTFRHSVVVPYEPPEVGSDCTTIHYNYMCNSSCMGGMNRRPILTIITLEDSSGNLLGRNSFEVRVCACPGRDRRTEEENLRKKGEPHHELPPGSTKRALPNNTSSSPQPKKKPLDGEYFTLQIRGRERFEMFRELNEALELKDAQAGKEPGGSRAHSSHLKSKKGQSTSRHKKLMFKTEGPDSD
Summary of the method: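 Ratio endpoint: beta-lactamase cleavage of CCF4-AM, blue (460 nm) over green (530 nm). HCT116 reporter line; 16 h treatment, 37C; substrate 2 h RT.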

[11] = TOX21_p53_BLA_p3_viability: Viability Assessment in the Tox21 HCT-116 p53 Agonism Beta-lactamase Assay, Phase 3 (AID 2283593);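 further: cells exposed to compound for 16 h before reading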
Summary of the method: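 HCT-116 cells (4000/well) rested 5 h at 37C, then got DMSO compounds by pin tool (217-fold dilution) for 16 h at 37C, 5% CO2. After the bla read, CellTiter-Glo was added and luminescence read at 30 min, room temperature.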

[12] = biological target: Cellular tumor antigen p53 (Homo sapiens) (UniProt P04637); assay: TOX21_p53_BLA_p3_ratio: Tox21 HCT-116 p53 Agonism Beta-lactamase Assay, Ratio, Phase 3 (AID 2283596)
Summary of the method: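 Cells were seeded at 4000/well, rested 5 h at 37C, then dosed with DMSO compound solutions (217-fold dilution) for 16 h. CCF4-AM substrate was loaded for 2 h at room temperature, and the 460/530 nm emission ratio was fitted for gain of signal versus DMSO.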

[13] = TOX21_p53_BLA_p4_viability: Viability Assessment in the Tox21 HCT-116 p53 Agonism Beta-lactamase Assay, Phase 4 (AID 2283597);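 further: hits lower the luminescence signal meaning cytotoxicity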
Summary of the method: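 Cytotoxicity was inferred from loss of CellTiter-Glo luminescence. HCT116 cells had been dosed with compounds after 5 h plating, incubated 16 h at 37C and 5% CO2, and exposed to the CCF4-AM substrate for 2 h.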

[14] = biological target: Cellular tumor antigen p53 (Homo sapiens) (UniProt P04637); assay: TOX21_p53_BLA_p5_ratio: Tox21 HCT-116 p53 Agonism Beta-lactamase Assay, Ratio, Phase 5 (AID 2283599)
Summary of the method: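 HCT-116 cells carrying a p53-inducible beta-lactamase reporter were seeded at 4000 cells/well and dosed after 5 h with compound in DMSO (217-fold dilution). After 16 h at 37C, CCF4-AM substrate was added for 2 h, and the 460/530 nm emission ratio was scored as gain-of-signal versus DMSO.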

[15] = TOX21_p53_BLA_p5_viability: Viability Assessment in the Tox21 HCT-116 p53 Agonism Beta-lactamase Assay, Phase 5 (AID 2283600)
Summary of the method: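 Luciferase-coupled ATP quantitation of cells treated for 16 h (37C, 5% CO2) with test chemicals delivered in DMSO via a 217-fold dilution; 4000 cells/well; reagent incubated 30 min at room temperature before luminescence reading.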

[16] = biological target: Cellular tumor antigen p53 (Homo sapiens) (UniProt P04637); assay: TOX21_p53_BLA_p4_ratio: Tox21 HCT-116 p53 Agonism Beta-lactamase Assay, Ratio, Phase 4 (AID 2283601)
Summary of the method: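 HCT116 cells carrying an inducible beta-lactamase reporter were plated at 4000 cells/well, rested 5 h, then exposed to compounds in DMSO (217-fold dilution) for 16 h at 37C. CCF4-AM substrate was loaded 2 h at room temperature; 460/530 nm emission ratio scored gain-of-signal versus DMSO.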

[17] = Tanguay_ZF_120hpf_MORT_legacy: (Legacy) Oregon State University Tanguay Lab 120 Hour Post-fertilization zebrafish Assay for Mortality (AID 2283633);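 on AC50: fitted as increase in binary mortality versus DMSO negative control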
Summary of the method: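 Dechorionated Tropical 5D wild-type zebrafish embryos, one per well from 6 hpf, were statically exposed at 28C in the dark until 120 hpf (0.64% DMSO final). Mortality was scored as present/absent by brightfield microscopy, fitted positively versus DMSO.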

[18] = Tanguay_ZF_120hpf_YSE_legacy: (Legacy) Oregon State University Tanguay Lab 120 Hour Post-fertilization zebrafish Assay for Yolk Sac Edema (AID 2283634);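 on AC50: actives raise the incidence of yolk sac edema above the DMSO baseline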
Summary of the method: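 Tropical 5D wild-type embryos, dechorionated with pronase at 4 hpf, were exposed singly from 6 hpf to 120 hpf under static, sealed, dark conditions at 28C with 0.64% DMSO final. Yolk sac edema was scored present/absent by brightfield microscopy.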

[19] = ATG_XTT_Cytotoxicity: Cytotoxicity Assessment in the Attagene TRANS-FACTORIAL HepG2 Assay (AID 2283584);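 on AC50: cells exposed to compound for 24 h before reading; active means loss of viability signal versus DMSO baseline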
Summary of the method: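 HepG2 human liver cells, transiently transfected with multiple GAL4-UAS reporter units, were dosed and read at 24 h by XTT as cell number. Loss of signal was fitted relative to DMSO negative control baseline.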

Measured: AC50

OCCOc1ccccc1
not listed: [19]
inactive: all other assays above

Oc1cc(Cl)ccc1Oc1ccc(Cl)cc1Cl
active: TIMP1, TIMP1 (gene 7076) 10.1 µM | [2] 10.1 µM | [3] 94.7 µM | [6] 51 µM | [8] 78.6 µM and 78.2 µM and 78 µM | [19] 66.3 µM and 51.2 µM and 39.8 µM | [9] 31.6 µM | [10] 73.1 µM | [11] 54.2 µM | [12] 78.1 µM | [13] 41.3 µM | [14] 81.1 µM | [15] 48 µM | [16] 79 µM | [17] 26.5 µM
inactive: [1] | TIMP1, TIMP1 (gene 7076) | [2] | [3] | [4] | [5] | [6] | [7] | [19] | [9] | [10] | [13] | [14] | [15] | [16] | [17] | [18]

N#Cc1c(Cl)c(Cl)c(Cl)c(C#N)c1Cl
inactive: [1] | [2] | [4] | [5] | [6] | [9] | [10]
active: TIMP1, TIMP1 (gene 7076) 22.5 µM | [3] 13.2 µM | [7] 82.3 µM | [8] 50 µM | [9] 22.5 µM | [10] 15.7 µM | [11] 20.7 µM and 23.1 µM | [12] 815 nM and 77.5 µM | [13] 2.04 µM and 2.82 µM | [14] 85.4 µM and 17.1 µM | [15] 17.1 µM and 15.8 µM | [16] 1.11 µM and 1.12 µM | [17] 24.8 µM

COc1nn(CSP(=S)(OC)OC)c(=O)s1
active: [5] 15.1 µM
not listed: [19]
inactive: all other assays above

O=C(O)CCCOc1ccc(Cl)cc1Cl
active: [5] 34.5 µM | [18] 42.6 µM
inactive: all other assays above

O=C1c2ccccc2C(=O)N1SC(Cl)(Cl)Cl
active: [10] 7.1 µM and 14.8 µM | [12] 6.49 µM and 23.1 µM | [14] 14.1 µM and 12.9 µM | [16] 13.5 µM and 22.1 µM
not listed: [15] | [19]
inactive: all other assays above

O=S1OCC2C(CO1)C1(Cl)C(Cl)=C(Cl)C2(Cl)C1(Cl)Cl (stereo unspecified)
inactive: TIMP1, TIMP1 (gene 7076) | [2] | [5] | [6] | [7] | [19] | [11] | [12] | [17] | [18]
active: [1] 72.1 µM | [3] 41.7 µM | [4] 70.2 µM | [8] 94 µM | [9] 46.1 µM and 81.5 µM | [10] 73.9 µM and 86.2 µM | [11] 54.1 µM | [13] 70.9 µM and 85.8 µM | [14] 87.3 µM and 73.3 µM | [15] 75.3 µM and 70.2 µM | [16] 69.2 µM and 74.9 µM

O=C(O)C(F)(F)C(F)(F)C(F)(F)C(F)(F)C(F)(F)C(F)(F)C(F)(F)F
active: [3] 26.1 µM | [4] 12.3 µM | [5] 3.11 µM and 7.73 µM | [7] 50 µM
inactive: [1] | TIMP1, TIMP1 (gene 7076) | [2] | [3] | [4] | [6] | [7] | [8] | [19] | [9] | [10] | [11] | [12] | [13] | [14] | [15] | [16] | [17] | [18]

COP(=S)(OC)Oc1ccc([N+](=O)[O-])cc1
not listed: [15]
inactive: all other assays above
